Compound activity deposited in PubChem by several laboratories.
MazF activator – activators of E. coli MazEF toxin-antitoxin RNase, primary screen, biochemical, fluorescence, uHTS; Endoribonuclease toxin MazF (Escherichia coli (strain K12)), P0AE70; FAM/BHQ RNA-DNA oligo cleavage fluorescence, 5 h; activation, % at 20 µM; 350,000 tested, 0.32% active; AID 504720, 2011; in the data active means activation above about 50%
Anthrax LF prot – Bacillus anthracis LF protease inhibitors, primary screen, biochemical, multiplex microsphere, MLPCN library; inhibition, % at 10 µM; multiplex microsphere protease cleavage assay; Lethal factor (Bacillus anthracis), P15917; 360,000 tested, 0.12% active
Target sequence (P15917 whole entry, looked up): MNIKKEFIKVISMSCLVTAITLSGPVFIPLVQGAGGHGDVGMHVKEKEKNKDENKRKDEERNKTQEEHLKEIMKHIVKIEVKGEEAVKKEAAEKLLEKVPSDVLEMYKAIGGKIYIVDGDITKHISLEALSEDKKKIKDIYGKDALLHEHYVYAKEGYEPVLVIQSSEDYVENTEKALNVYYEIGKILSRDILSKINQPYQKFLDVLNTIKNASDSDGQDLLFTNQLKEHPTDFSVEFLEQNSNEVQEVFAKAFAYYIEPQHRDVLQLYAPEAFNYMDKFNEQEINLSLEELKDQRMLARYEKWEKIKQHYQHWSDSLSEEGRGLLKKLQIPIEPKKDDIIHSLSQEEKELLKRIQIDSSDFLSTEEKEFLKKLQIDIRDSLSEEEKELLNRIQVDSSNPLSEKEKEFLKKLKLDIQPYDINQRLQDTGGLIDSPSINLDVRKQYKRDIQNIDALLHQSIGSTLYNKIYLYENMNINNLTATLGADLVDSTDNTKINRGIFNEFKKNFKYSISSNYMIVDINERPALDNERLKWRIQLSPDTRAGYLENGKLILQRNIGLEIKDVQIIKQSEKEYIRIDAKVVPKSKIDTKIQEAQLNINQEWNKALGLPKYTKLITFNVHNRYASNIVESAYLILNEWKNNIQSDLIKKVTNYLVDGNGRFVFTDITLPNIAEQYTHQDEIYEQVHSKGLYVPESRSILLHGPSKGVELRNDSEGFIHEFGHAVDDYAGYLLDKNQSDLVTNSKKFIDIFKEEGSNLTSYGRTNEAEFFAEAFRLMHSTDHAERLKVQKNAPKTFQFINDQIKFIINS
Autofluor counter – compound fluorescence in toxin protease inhibitor counterscreen | 360,000 tested, 3.1% active | compound autofluorescence counterscreen, microsphere flow cytometry; stronger effect = higher value | fluorescence intensity (no concentration beside the values); in the data active means fluorescence intensity above about 16000; inconclusive means no clear call, values can overlap the other calls
BoNT-F LC inh – BoNT/F light chain protease inhibitors, primary screen, biochemical, flow cytometry, MLPCN library | Botulinum neurotoxin type F light chain protease (Clostridium botulinum) | Multiplex microsphere protease cleavage assay | inhibition, % at 10 µM | 360,000 tested, 0.22% active | AID 588497, 2011; in the data active means inhibition above about 35%, passing the limit was not always enough; inconclusive means no clear call, values can overlap the other calls
PriA SSB inh – inhibitors of Klebsiella pneumoniae PriA binding to SSB C-terminal tail, primary screen, biochemical, AlphaScreen. AlphaScreen SSBct-PriA binding, biotinylated peptide. 430,000 tested, 0.6% active. inhibition, % at 33 µM. PriA–SSB C-terminal tail interaction (Klebsiella pneumoniae); in the data active means inhibition mostly above about 37%, no sharp cut-off; inactive means mostly below about 20%
BoNT A protease – BoNT/A light chain protease inhibitors, primary screen, biochemical, flow cytometry, MLPCN library; Botulinum neurotoxin type A light chain protease (Clostridium botulinum A str. ATCC 3502); multiplex microsphere protease substrate cleavage; inhibition, % at 10 µM; 360,000 tested, 0.17% active; AID 588499, 2011
Each line names hits and unclear results; the compound was inactive in the other large screens. A selection: hits, their analogues and other compounds. The true share with any hit is near 3.3%. Unless noted, no stated cut-off is given here; in the data, active means inhibition above about 30%; inconclusive means no clear call, values can overlap the other calls; inactive means below that.

CC(N=Cc1c(O)[nH]c(=O)[nH]c1=O)c1ccccc1 (configuration not stated)	Autofluor counter 17759
CCCc1oc2ccc(NS(=O)(=O)c3ccc(F)cc3C)cc2c1C(=O)OCC	none (no result: MazF activator, Anthrax LF prot, Autofluor counter, BoNT-F LC inh, BoNT A protease)
CC1Cc2ccccc2N1CC(=O)NC(=O)NCc1ccco1 (configuration not stated)	Autofluor counter 17928
CSc1ccc(C(=O)Nc2cc(C)nn2-c2nc3ccccc3s2)cc1	none (no result: MazF activator, Anthrax LF prot, Autofluor counter, BoNT-F LC inh, BoNT A protease)
Cc1nn(CC(=O)O)c(C)c1C	Autofluor counter 21501
Fc1ccc(-c2nnc(CSc3nnc(-c4cccs4)o3)o2)cc1	none
CCOC(=O)c1ccc(N2C(=O)CC(N3CCN(Cc4ccccc4)CC3)C2=O)cc1 (configuration not stated)	none
Clc1ccc(-c2nc(Cc3nc(-c4ccc(Cl)cc4)n4ccccc34)c3ccccn23)cc1	none (no result: MazF activator, Anthrax LF prot, Autofluor counter, BoNT-F LC inh, BoNT A protease)
CCCCn1c(SCC(=O)Nc2ccc(NC(C)=O)cc2)nc2ccccc2c1=O	none
CC1=Nc2cc(Cl)ccc2Oc2ccccc21	none
O=S(=O)(NCCn1ccc(-c2ccsc2)n1)c1ccc(OC(F)(F)F)cc1	none (no result: MazF activator, Anthrax LF prot, Autofluor counter, BoNT-F LC inh, BoNT A protease)
Nc1ccc(N2CCN(C(=O)c3ccco3)CC2)cc1	Autofluor counter 20148
Cc1cccc(NC(=S)N2N=CCC2c2ccccc2)c1 (configuration not stated)	Autofluor counter 17190
O=S(=O)(Nc1ncccn1)c1ccc(Cl)cc1	none (no result: Anthrax LF prot, Autofluor counter, BoNT-F LC inh, BoNT A protease)
Cc1ccc(S(=O)(=O)Nc2ccc(NC(=O)CN3CCCCC3)c(Cl)c2)cc1	Autofluor counter 19818
Cc1cc(C)n2nc(NCc3ccccc3)nc2n1	Autofluor counter 20633, BoNT A protease inconclusive
O=C(Cc1csc(Nc2cccc(Cl)c2)n1)NCCc1c[nH]c2ccccc12	PriA SSB inh 36.0 (no result: MazF activator, Anthrax LF prot, Autofluor counter, BoNT-F LC inh, BoNT A protease)
CCCNCCC(c1ccco1)c1ccccc1OC (configuration not stated)	Autofluor counter 16663
CCC(=Nc1ccc(OC)cc1OC)c1c(O)n(C2CCCCC2)c(=O)[nH]c1=O	Autofluor counter 22084
CCn1c(=O)c2c(O)cc(=O)oc2c2ccccc21	Autofluor counter 22829, BoNT A protease inconclusive
CCOC(=O)C1CCCN(C(=O)c2cc(S(=O)(=O)N3CCCCC3)ccc2C)C1 (configuration not stated)	none
Fc1ccc(CN2CCCCCC2)c(F)c1	Autofluor counter 22437
CCCn1c(SCC(=O)N2CCN(c3ccc(OC)cc3)CC2)nc2c1c(=O)n(C)c(=O)n2C	Autofluor counter 19577
COc1cc(C=O)ccc1OCc1c(C)noc1C	Autofluor counter 21666
Cc1ccc(-c2nnn(CC(=O)N(CC3CCCO3)C(C(=O)NC(C)(C)C)c3ccc(F)cc3)n2)o1 (configuration not stated)	Autofluor counter 22682, BoNT A protease inconclusive
COc1cc(-c2nnc(COc3ccc4ccccc4c3)o2)cc(OC)c1OC	Autofluor counter 22472
Cc1cccn2c(=O)c3cc(C#N)c(=O)n(Cc4cccnc4)c3nc12	none (no result: Anthrax LF prot, Autofluor counter, BoNT-F LC inh, BoNT A protease)
CN(C)S(=O)(=O)c1ccc(C(=O)N2CCc3nc(NC(=O)C4CCCO4)sc3C2)cc1 (configuration not stated)	none (no result: MazF activator, Anthrax LF prot, Autofluor counter, BoNT-F LC inh, BoNT A protease)
Cc1cccc(-n2nc([N+](=O)[O-])c(=NC3CCN(Cc4ccccc4)CC3)n2O)c1	none
N#Cc1nc(-c2ccc(OCc3ccc(Cl)cc3)cc2)oc1N1CCC(C(N)=O)CC1	none
O=C(C1CCCCC1)N(Cc1ccccn1)c1nc2c(Cl)cccc2s1	none (no result: MazF activator, Anthrax LF prot, Autofluor counter, BoNT-F LC inh, BoNT A protease)
O=C(CCSc1ccccc1)Nc1nnc(C2CCCCC2)o1	none (no result: MazF activator, Anthrax LF prot, Autofluor counter, BoNT-F LC inh, BoNT A protease)
O=C(NNc1nc(-c2ccccc2)c2cc(Cl)ccc2n1)c1ccccc1F	none (no result: MazF activator, Anthrax LF prot, Autofluor counter, BoNT-F LC inh, BoNT A protease)
CC(=O)NCCn1c(SCc2ccc(C)cc2C)nc2ccccc2c1=O	Autofluor counter 23483
Cn1nc(-c2ccccc2)c(C(O)c2ccc(Cl)cc2)c1Cl (configuration not stated)	Autofluor counter 24423
CCCN1CCCc2cc(CCNC(=O)c3ccccc3OC)ccc21	PriA SSB inh 73 (no result: MazF activator, Anthrax LF prot, Autofluor counter, BoNT-F LC inh, BoNT A protease)
Cc1ccc(/C=C(\C#N)C(=O)Nc2c(C)cccc2C)s1	none
COc1cc(C)c(S(=O)(=O)Nc2ccc(Nc3ccc(-n4nc(C)c(C)c4C)nn3)cc2)cc1C	none (no result: MazF activator, Anthrax LF prot, Autofluor counter, BoNT-F LC inh, BoNT A protease)
Cc1cc(=O)[nH]c(N2CCc3ccccc3C2)n1	Autofluor counter 25748
O=C(NCC(c1ccsc1)N1CCOCC1)c1ccc(Cl)cc1Cl (configuration not stated)	none (no result: MazF activator, Anthrax LF prot, Autofluor counter, BoNT-F LC inh, BoNT A protease)
CCCCCc1cc(=O)oc2c(C(CCN3CCCC(C)C3)c3ccc(N(C)C)cc3)c(OC)cc(OC)c12 (configuration not stated)	PriA SSB inh 90.1
CC(=O)C1C(c2cccc(C)c2)NC(=O)NC1(O)C(F)(F)F (configuration not stated)	none (no result: MazF activator, Anthrax LF prot, Autofluor counter, BoNT-F LC inh, BoNT A protease)
CC(=O)NCCNC(=O)[C@H](Cc1ccccc1)NC(=O)c1cccs1	Autofluor counter 20647, BoNT A protease inconclusive
CN1C(=O)C(C)(C)COc2ccc(NS(=O)(=O)Cc3ccccc3F)cc21	none (no result: MazF activator, Anthrax LF prot, Autofluor counter, BoNT-F LC inh, BoNT A protease)
COc1ccc(NC(=O)CSC2=Nc3cccnc3Nc3ccccc32)cc1OC	PriA SSB inh 44 (no result: MazF activator, Anthrax LF prot, Autofluor counter, BoNT-F LC inh, BoNT A protease)
CCc1nc(Nc2ccccc2)c2oc3ccccc3c2n1	Autofluor counter 19756, BoNT A protease inconclusive
COc1ccc(SCC2CCN(C(=O)COc3ccccc3F)CC2)cc1	none (no result: MazF activator, Anthrax LF prot, Autofluor counter, BoNT-F LC inh, BoNT A protease)
CC(C)(C)c1ccc(C(=O)Nc2ccc(-n3nnn(CC(N)=O)c3=O)cc2)cc1	none (no result: MazF activator, Anthrax LF prot, Autofluor counter, BoNT-F LC inh, BoNT A protease)
COc1cc(Br)cc2cc(C(=O)NCC3CCCO3)c(=O)oc12 (configuration not stated)	Autofluor counter 22610, BoNT A protease inconclusive
CCCCC(=O)Nc1ccc(C(=O)Nc2cccnc2)cc1	Autofluor counter 16977
COc1cccc(NC(=O)Cn2c(=O)oc3ccccc32)c1	Autofluor counter 23609
Cc1nn(Cc2ccc(C(=O)Nc3ccccc3C(F)(F)F)o2)c(C)c1Br	Autofluor counter 23948
Cc1ccc(F)cc1NC(=O)Cn1c(C)nc2c(sc3cccc(F)c32)c1=O	none (no result: MazF activator, Anthrax LF prot, Autofluor counter, BoNT-F LC inh, BoNT A protease)
O=C(Cn1cnc2ccccc21)NC1CCN(c2ccccn2)C1 (configuration not stated)	none (no result: MazF activator, Anthrax LF prot, Autofluor counter, BoNT-F LC inh, BoNT A protease)
O=C(CCCc1ccccc1)NCCOc1ccc2c(c1)OCO2	none (no result: MazF activator, Anthrax LF prot, Autofluor counter, BoNT-F LC inh, BoNT A protease)
CCOc1c(Cl)cc(CNCC(C)C)cc1OC	Autofluor counter 24375, BoNT A protease inconclusive
CC(C)CNS(=O)(=O)c1ccc2c(c1)OCCO2	Autofluor counter 24162
O=C(Cc1ccccc1)NCCS(=O)(=O)N1CCN(c2cccc(Cl)c2)CC1	none (no result: Anthrax LF prot, Autofluor counter, BoNT-F LC inh, BoNT A protease)
CCNC(=O)C(C)Oc1ccc(Cl)cc1Cl (configuration not stated)	none
O=C(Cc1csc(Nc2ccc(OC(F)(F)F)cc2)n1)NC1CCCC1	none (no result: MazF activator, Anthrax LF prot, Autofluor counter, BoNT-F LC inh, BoNT A protease)
